# PubChem BioAssay (NCATS)
# Results filed as inconclusive are left out. Entries that show only a call come without a potency. Calls of active or inactive are those of the source. Calls come from the whole dose curve; as a rule, active = well fitted cell-killing curve with a large enough effect; inconclusive = small, poorly fitted or top-dose-only effect; inactive = flat fitted curve, though single readings scatter.
# Experiment: SW1088 Cancer Cell Toxicity qHTS against the NCATS CANVASS Library (AID 1347350); note: nearly all actives have a fitted effect of over 75% in size
# Details: SW1088 viability, CellTiter-Glo luminescence, 72 h; series mostly up to 38.3 µM
# Source text: Natural products and their derivatives continue to be wellsprings of nascent therapeutic potential. However, many laboratories have limited resources for biological evaluation, leaving their previously isolated or synthesized compounds largely or completely untested. To address this issue, the Canvass library of natural products was assembled (https://tripod.nih.gov/canvass), in collaboration with academic and industry researchers, for quantitative high-throughput screening (qHTS) across a diverse set of cell-based and biochemical assays. The pure (>85% purity by liquid chromatography/mass spectrometry [LC/MS]) Canvass library of 346 natural products were submitted by 45 academic laboratories and companies around the world. We collected pure natural products to circumvent deconvolution and structure elucidation due to time and resource limitations. The library was formatted into 1536-well plates and evaluated in 50 qHTS (in an 11-pnt concentration series) bioassays with broad scope of disease-relevant mechanisms. The resulting data set from 50 different assays was then systematically analyzed to identify overall trends and specific natural products with interesting biological activities. Reported herein are the results of each individual qHTS and their corresponding assay protocol. National Center for Advancing Translational Sciences (NCATS), Rockville, MD National Institute of Health (NIH), Bethesda, Maryland
# Cancer Cell Toxicity protocol for cell lines COV-362, OV-KATE, OV-SAHO, UWB1.289, UWB1.289-WTBRCA1, HEK-293, HPAF-II, Panc-1005, SW1088, or U-118MG. 1. In a 1536 well, white solid bottom tissue culture plates (Corning 7494), corresponding cells (COV-362, OV-KATE, OV-SAHO, UWB1.289, UWB1.289-WTBRCA1, HEK-293, HPAF-II, Panc-1005, SW1088, or U-118MG) were dispensed in each well at a final concentration of 1000 cells / well (6uL volume) using the Multidrop Combi (Thermo Fisher Scientific) dispenser. 2. The plates were incubated for 4 hours at 37 degrees C/5% CO2/95% Rh. 3. Compounds were pin transferred (~23nL volume) via Wako Pin-tool (Wako Automation, Richmond VA) equipped with a 1536 pin head. The assay plates were treated with compounds in an 11-pnt concentration series with a final concentration range of […] to 85uM. 4. Bortezomib was used as a single dose control (0.5mM column 4, rows 1 - 32) at a final concentration of 1.9uM and as a 16pnt titration (1mM; 1:2 dilution; 16-points; n = 2; column 3, rows 1 - 32) with final concentration range of 0.1nM - 3.8uM. 5. The assay plates were incubated for 72 hours at 37 degrees C/5% CO2/95% Rh. 6. 3uL CellTiter-Glo detection reagent was then added to the plates (columns 2 - 48, rows 1 - 32) and incubated at room temperature for additional 15min. 7. Luminescence signal was acquired via the ViewLux plate reader (PerkinElmer) using a clear filter, 2 second exposure and 2x binning settings.
# Potency is the fitted concentration of half-maximal effect.
row,Compound,Potency
1,COc1ccc2c(c1)[nH]c1c(C)nccc12,inactive
2,C[C@]12CC(O)C3[C@@H](CCC4C[C@@H](O)CC[C@@]43CO)[C@@]1(O)CCC2C1=CC(=O)OC1 (some centres not stated),inactive
3,C/C=C1/CN2CC[C@]34C(=Nc5ccccc53)[C@@H]2C[C@@H]1[C@H]4C(=O)OC,inactive
4,CC=C1CN(C=O)[C@H]2C[C@@H]1[C@@H](C(=O)OC)[C@@]13CCOC21Nc1ccccc13 (some centres not stated),inactive
5,CN(C)Cc1c[nH]c2ccccc12,inactive
6,CNCCc1ccccc1,inactive
7,CCN1C[C@]2(C)CC[C@H](O)[C@]34C1C(C[C@H]23)[C@@]12CC[C@H](CC14)[C@](O)(COC(=O)c1ccc(OC)c(OC)c1)[C@H]2O (some centres not stated),inactive
8,CN1C(=O)[C@]23CC4C(C)(C)[C@@]5(C[C@@]41CN2CC[C@@]3(C)O)C(=O)Nc1c5ccc2c1OC=CC(C)(C)O2 (some centres not stated),inactive
9,CO[C@@H](/C=C/CC/C=C/C(=O)O)[C@@H](O)[C@H](C)[C@@H](O)/C(C)=C/[C@H](C)C(=O)CCCC1CC(=O)NC(=O)C1,inactive
10,CNCCc1ccc(O)cc1,inactive
11,CCN1C[C@]2(C)CC[C@@H](O)[C@]34C1[C@H](C[C@H]23)C12CCC(CC14)[C@](O)(CO)[C@H]2O (some centres not stated),inactive
12,CCC[C@H]1CC[C@H]2[C@H](C)CCC[C@H]2N1,inactive
13,COc1ccc(C23Oc4cc(OC)cc(OC)c4[C@](O)([C@H](c4ccccc4)C2C(=O)NCCCCNC(=O)c2ccccc2)[C@@H]3O)cc1 (some centres not stated),inactive
14,CO[C@H](c1ccccc1)[C@H]1NC(=O)C(C)NC(=O)C(C[C@@H](C)CO)N(C)C(=O)[C@@H](C(O)c2cn(C(C)(C)C3CO3)c3ccccc23)NC(=O)C(C(C)C=C(C)C)NC(=O)C(CC(C)C)N(C)C(=O)C(C(C)C)NC1=O (some centres not stated),inactive
15,CC1=CC2CC[C@@H]3[C@@H](C)C[C@H](C)[C@@H](C1)N23 (some centres not stated),inactive
16,CCCCC[C@@H]1OC(=O)[C@@H](C)N(C)C(=O)[C@H](CCCCC)OC(=O)C(C)N(C)C(=O)[C@H](CCCCC)OC(=O)[C@@H](C)N(C)C(=O)[C@H](CCCCC)OC(=O)C(C)N(C)C1=O (some centres not stated),6.68 µM (active)
17,CC1=CC(=O)C2=C(C)C[C@H](O)[C@@H]3[C@H](OC(=O)[C@@H]3C)[C@@H]12,inactive
18,CC(=O)N[C@H]1CCN2CCC[C@H]12,inactive
19,NCCc1ccccc1,inactive
20,CCCC[C@@H]1CC[C@H]2CCCC(CCC)N12 (some centres not stated),inactive
21,CO[C@@H](/C=C/CC/C=C/C(=O)O)[C@@H](O)[C@H](C)/C=C(\C)[C@@H](O)[C@H](C)C(=O)CCCC1CC(=O)NC(=O)C1,inactive
22,c1ccc2c3c([nH]c2c1)CNCC3,26.6 µM (active)
23,COC(=O)C1=C2Nc3ccccc3[C@@]23CCN2CC(C(C)=O)C1C[C@H]23 (some centres not stated),inactive
24,CCC(=O)CCCCC[C@@H]1NC(=O)[C@H]2CCCCN2C(=O)[C@H]([C@@H](C)CC)NC(=O)[C@H](Cc2cn(OC)c3ccccc23)NC1=O,2.66 µM (active)
25,COc1ccc2c3c([nH]c2c1)C(C)=NCC3,inactive
26,CC[N@@+]1([O-])C[C@]2(C)CC[C@@H](O)[C@@]34C5C[C@H]6CC[C@@]5(C(C[C@H]23)C41)[C@H](O)[C@@]6(O)CO (some centres not stated),inactive
27,O=C(c1ccccc1O)c1[nH]c(Cl)c(Cl)c1-n1c(C(=O)c2ccccc2O)cc(Cl)c1Cl,0.749 µM (active)
